A selection: hits, their analogues and other compounds. The true share with any hit is near 27%.
CYP2C9 inh – inhibitors of human CYP2C9; P11712; CYP2C9 Supersomes, luciferin-H conversion, luminescence; inhibition, % at 5 µM; 96,000 compounds, 20% hits; AID 777;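 active = blocking of liver enzyme CYP2C9 beyond about 50% at 5 µM, limit read from the data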
Target sequence (P11712 whole entry, looked up): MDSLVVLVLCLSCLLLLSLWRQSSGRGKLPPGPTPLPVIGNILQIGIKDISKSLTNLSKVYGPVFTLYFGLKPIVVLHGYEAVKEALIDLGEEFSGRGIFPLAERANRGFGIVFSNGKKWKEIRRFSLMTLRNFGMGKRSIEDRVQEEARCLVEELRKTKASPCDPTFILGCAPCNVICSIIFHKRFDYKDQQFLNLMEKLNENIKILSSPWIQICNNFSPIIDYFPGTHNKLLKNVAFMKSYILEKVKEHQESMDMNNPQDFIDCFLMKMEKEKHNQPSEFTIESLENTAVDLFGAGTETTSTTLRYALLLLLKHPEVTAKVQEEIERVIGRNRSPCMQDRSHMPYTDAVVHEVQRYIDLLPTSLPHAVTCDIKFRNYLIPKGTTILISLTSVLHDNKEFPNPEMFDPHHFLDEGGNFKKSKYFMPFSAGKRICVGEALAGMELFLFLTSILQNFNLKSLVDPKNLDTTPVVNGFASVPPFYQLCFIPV
CYP2C19 activ – increases human CYP2C19 enzyme activity. P33261. recombinant CYP2C19, luciferin-H EGE luminescence; active compounds read high; 0 = fully inhibited enzyme, 1 = untreated enzyme. activation factor at 5 µM. 96,000 tested, under 10 active. AID 1025;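 active = activation factor of at least 2 at 5 µM in the primary screen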
CYP2C19 inh – human CYP2C19 inhibition; P33261; 96,000 compounds, 21% hits; CYP2C19 Supersomes, luciferin-H EGE luminescence, 30 min; inhibition, % at 5 µM;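 active = CYP2C19 inhibition above a set limit at 5 µM in the primary screen, cut at about 50% in these data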
sEH inhibitor – blocks human soluble epoxide hydrolase activity; P34913; recombinant human sEH enzymatic activity assay; inhibition, % at 2 µM; 91,000 compounds, 0.34% hits; in the data active = inhibition above about 80%
CYP2C9 activ – increases human cytochrome P450 2C9 activity; P11712; recombinant CYP2C9, luciferin-H conversion, luminescence; active compounds read high; factor 1 = untreated enzyme, 0 = blocked; activation factor at 5 µM; 96,000 compounds, 1.4% hits; AID 1024;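 active = activation factor of 2 or more for CYP2C9 at a 5 µM dose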
sEH act – activators of human soluble epoxide hydrolase; activation, % at 2 µM; P34913; purified human sEH enzymatic activity, activator screen; 91,000 compounds, 0.04% hits; in the data active = activation above about 37%
Of the large screens only hits and unclear results are named; the others gave an inactive call.

Cc1cccc(OCc2nc(C#N)c(NCCN(C)C)o2)c1	none (no result: sEH inhibitor, sEH act)
Cc1ccc(NC(=O)CCn2cccc2)cc1C	CYP2C19 inh 85.4
COc1ccc(OCCCC(=O)Nc2cc([N+](=O)[O-])ccc2C)cc1	CYP2C9 activ 2.6
COc1ccc(CC(C)N2CCN(c3cccc(C(F)(F)F)c3)CC2)cc1OC (stereo unspecified)	none
O=C(CN(c1ccccc1)S(=O)(=O)c1ccc(F)cc1)N1CCCCCC1	none
Cc1ccc2nc(N3CCN(S(=O)(=O)c4ccc(C)c(Cl)c4)CC3)c(C#N)cc2c1	none
CCCN(CCC)S(=O)(=O)c1cccc(C(=O)Nc2ccc3c(c2)OCO3)c1	CYP2C9 inh 63.0
CNC(=O)COC(=O)c1ccc(-c2nc3ccccc3s2)s1	CYP2C9 inh 72, CYP2C19 inh 94
O=C(COc1ccc(/C=N/NS(=O)(=O)c2ccccc2)cc1)Nc1ccccc1	CYP2C9 inh 68
CCC(C)Cn1c(C)nc2ccccc21 (stereo unspecified)	CYP2C19 inh 52
COc1cc(C(=O)Oc2cccc(Nc3ncnc4ccccc34)c2)cc(OC)c1OC	CYP2C9 inh 63.1
O=C(NCc1ccco1)Nc1ccc2snnc2c1	CYP2C9 inh 86, CYP2C19 inh 83
COC(=O)CSC1=C(C#N)C(c2ccc(Cl)cc2)C(C(=O)OC)C(=O)N1 (stereo unspecified)	CYP2C19 inh 61 (no result: sEH inhibitor, sEH act)
COC(=O)c1cccc(NC(=O)CSc2ncn[nH]2)c1	CYP2C19 inh 57.1
CCOCCCNC(=O)C(NC(=O)c1cnccn1)c1ccc(C)cc1 (stereo unspecified)	CYP2C19 inh 59
CC(Nc1n[nH]c(=S)[nH]c1=O)C(=O)OCc1ccccc1 (stereo unspecified)	CYP2C9 inh 89.8 (no result: sEH inhibitor, sEH act)
CC(Oc1ccccc1)c1ccnn1S(=O)(=O)c1ccccc1 (stereo unspecified)	CYP2C9 inh 63.6
Cc1ccc(S(=O)(=O)N2CCN(CCO)CC2)cc1-c1nnc2c3ccccc3c(C)nn12	none (no result: CYP2C9 inh, CYP2C19 activ, CYP2C19 inh, CYP2C9 activ)
Cc1nc2nc(Cc3ccccc3)[nH]n2c(=O)c1Cl	CYP2C9 inh 68.7
O=C(c1cccn2c(=O)c3ccccc3nc12)N1CCN(Cc2ccc3c(c2)OCO3)CC1	CYP2C9 inh 75.3
CCCOc1ccccc1-n1sc2c(c1=S)-c1cc(OC)cc3c1N(C(=O)C3=O)C2(C)C	CYP2C9 inh 80, CYP2C19 inh 62
CC1CCCN(C(=O)COC(=O)c2ccc[nH]c2=O)C1 (stereo unspecified)	none
C=CCn1c(SCCC(=O)O)nc2c1c(=O)n(C)c(=O)n2C	none
CC(C)C1N(S(=O)(=O)c2ccccc2)CCN1S(=O)(=O)c1ccccc1	CYP2C9 inh 100, CYP2C19 inh 100
COC(=O)C1=C(C(=O)OC)SC2(S1)C(C(=O)OC)=C(C(=O)OC)SC1=C2c2cc(C)ccc2NC1(C)C	CYP2C9 inh 87, CYP2C19 inh 82
O=S(=O)(Nc1ccc2c3c(cccc13)CC2)c1ccc(F)cc1	CYP2C19 inh 70
CCC(=O)Oc1ccc(C/C(=N\O)c2ccc(O)cc2O)o1	CYP2C9 inh 96, CYP2C19 inh 96
Cc1ccc(-n2c(C)cc(/C=N/NC(=O)c3ccncc3)c2C)c(C)c1	none
COc1ccc(OCCCc2c(C)n[nH]c2C)cc1	CYP2C9 inh 68.6, CYP2C19 inh 84.8
Cc1oc(-c2ccc(Cl)cc2)[n+]([O-])c1C	none
C=CCOc1cccc(C2/C(=C(/O)c3ccc(F)cc3)C(=O)C(=O)N2CCN2CCOCC2)c1 (stereo unspecified)	none
O=C(NC1CCCCCC1)c1c(O)c2ccccc2[nH]c1=O	none
CCOC(=O)c1cc2c(N)c(C(=O)c3cc(C#N)c(SC)nc3C)sc2nc1C	none
COc1ccc(-n2nc3c(c2NC(=O)c2c(-c4ccccc4Cl)noc2C)CS(=O)(=O)C3)cc1	CYP2C9 inh 82
O=C(OCc1cc(=O)n2cc(Br)ccc2n1)C1COc2ccccc2O1 (stereo unspecified)	none
CCCc1cc(C(=O)N/N=C/c2ccc(C)o2)c2ccccc2n1	CYP2C9 inh 64
c1ccc(CSc2ncn(-c3ccccc3)n2)cc1	CYP2C9 inh 79, CYP2C19 inh 85
Cc1cc(C)nc(N2CCC(C(=O)NCCc3ccccc3)CC2)n1	none
CCOC(=O)C1(S(=O)(=O)c2ccc(Cl)cc2)CCN(Cc2ccc(C)cc2)CC1	CYP2C9 inh 99, CYP2C19 inh 92
COc1ccc(-n2nnnc2SCC(=O)c2cc3ccccc3o2)cc1	CYP2C9 inh 76.3, CYP2C19 inh 90.8
COc1ccc(N2CCN(C(=O)c3ccc(S(=O)(=O)N4CCOCC4)cc3)CC2)cc1	none
Cc1cccc(OCCC(=O)NCC(c2ccccc2)N(C)C)c1 (stereo unspecified)	none
Cc1cc(C)nc(SCSc2nc(C)cc(C)n2)n1	none (no result: sEH inhibitor, sEH act)
O=C(COC(=O)c1cccc(S(=O)(=O)N2CCc3ccccc32)c1)NC1CCS(=O)(=O)C1 (stereo unspecified)	none
CCCCOc1ccc(-c2nnn(C(C)(C)C(=O)OC)n2)cc1	CYP2C9 inh 56.7
CC(C)(C)NS(=O)(=O)c1ccc(CCC(=O)N2CCOCC2)cc1	none
O=C(Oc1ccccc1OC(=O)N1CCOCC1)N1CCOCC1	none
O=C(CSc1ncccc1-c1nc2ccccc2[nH]1)NCc1ccco1	CYP2C9 inh 55
COc1ccc(CNC2=CC(=O)CC(C)(C)C2)cc1	none
COc1ccc2c(c1)Cc1sc(NC(=O)c3cccs3)nc1-2	CYP2C9 inh 85, CYP2C19 inh 70
O=C(Nc1ccccc1Cl)ON=C1c2ccccc2-c2ccccc21	CYP2C9 inh 78
CN(C(=O)CSC1=NCCS1)c1ccccc1	none
CCC1CCCCN1C(=O)CSc1nnc(-c2ccc3c(c2)OCCO3)o1 (stereo unspecified)	CYP2C9 inh 80, CYP2C19 inh 99
CCN(CC)C(=O)Cn1c(=O)n(-c2ccccc2)c(=O)n1CC(=O)N(CC)CC	none
c1ccc(-c2csc3nnc(SCc4ccc5c(c4)OCO5)n23)cc1	CYP2C9 inh 92, CYP2C19 inh 92
CO/N=C/NC(=O)c1c(OC)ccnc1Oc1ccc(Cl)cc1	none
FC(F)(F)c1cc(-c2ccccc2)nc(NCC2CCCO2)n1 (stereo unspecified)	none
CCOCCCNC(=O)c1ccccc1SC	none
COc1ccccc1-c1nnc(Sc2nc([N+](=O)[O-])nn2C)o1	none
COc1ccc(Cn2cc3c(-c4ccc(F)cc4)nnc-3c3cc(OC)c(OC)cc32)cc1	none
